Experimental data as given in PubChem BioAssay (NCI).
About 83,000 compounds went through this panel and 20% of them were active in at least one assay; those are over-represented in the sample as a whole.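 Treatment: one concentration, 48 hours, 96-well format. Scoring: percent growth, with anything below 10 considered active.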 A number with no mark means an inactive call. Active and inactive are the calls of the source.

Columns and labels:
Assay in all cases: NCI-60 one-dose screen, 48 h (100 = growth as untreated, 0 = no growth, -100 = all killed)
Conditions in all cases: 10 µM unless noted
[1] = test system: DU-145 prostate
[2] = test system: K-562 leukemia
[3] = test system: MALME-3M melanoma
[4] = test system: MDA-MB-231 breast
[5] = test system: RXF 393 renal
[6] = test system: SF-268 CNS
[7] = test system: SF-295 CNS
[8] = test system: SF-539 CNS
[9] = test system: UACC-257 melanoma
[10] = test system: M14 melanoma
[11] = test system: HCT-15 colon
[12] = test system: HT29 colon
[13] = test system: SNB-75 CNS
[14] = test system: SNB-19 CNS
[15] = test system: U251 CNS
[16] = test system: PC-3 prostate
[17] = test system: SK-MEL-5 melanoma
[18] = test system: UACC-62 melanoma
[19] = test system: LOX IMVI melanoma
[20] = test system: SK-MEL-28 melanoma

Row | Compound | growth [1] | growth [2] | growth [3] | growth [4] | growth [5] | growth [6] | growth [7] | growth [8] | growth [9] | growth [10] | growth [11] | growth [12] | growth [13] | growth [14] | growth [15] | growth [16] | growth [17] | growth [18] | growth [19] | growth [20]
1 | COc1cc2ncn3c(=O)c4c5c(sc4nc3c2cc1OC)CCCC5 | 105% | 146% | 89.8% | 90.6% | 105% | 94.3% | 101% | 99.2% | 119% | 91.2% | 99.9% | 91.8% | 85.1% | 93.2% | 98.7% | 87.6% | 102% | 93.4% | 98.6% | 106%
2 | CCCCCCCCCCCC(c1ccccc1)[N+](C)(C)C (stereo not given) | 39.8% | 19% | 5.27% (active) | 21.1% | -61% (active) | 13.2% | 55.1% | 15.8% | 20% | 11.2% | 93.4% | 3.96% (active) | -15.3% (active) | 25.2% | 18.3% | -18.8% (active) | -80.1% (active) | 6.22% (active) | -36.8% (active) | 31.6%
3 | COc1ccc(-c2cc(-c3cc(OC)ccc3OC)nc(SCC(=O)c3ccccc3)c2C#N)cc1 | 106% | 105% | 88.9% | 94.4% | 97.2% | 99% | 104% | 94.8% | 101% | 98.1% | 109% | 95% | 68% | 107% | 90.4% | 88.3% | 98.8% | 78.4% | 92.1% | 103%
4 | COC(=O)[C@]12CC[C@@H](C)[C@H](C)[C@@H]1C1=CC[C@@H]3[C@@]4(C)C(C=O)=C[C@@](C)(COC(=O)c5ccco5)C4=CC[C@@]3(C)[C@]1(C)CC2 | 10.7% | 11.1% | -43.5% (active) | -8.21% (active) | -56.3% (active) | -10.9% (active) | 11.7% | -15.3% (active) | -34.6% (active) | -33.9% (active) | -31.9% (active) | -0.473% (active) | 20% | 36.5% | -4.29% (active) | 14.1% | -87.1% (active) | -11.1% (active) | -86.3% (active) | -45.5% (active)
5 | C[C@H](NC(=O)[C@@H]1CSSC[C@@H](NC(=O)c2nc3ccccc3cc2O)C(=O)NCC(=O)N1C)c1ccccc1 | 32.2% | -30.9% (active) | 49.9% | -39.5% (active) | -27.4% (active) | 17.6% | 77.6% | 5.09% (active) | 60.9% | 0.586% (active) | 42.1% | -28.2% (active) | 80.3% | 35.4% | -7.49% (active) | 54.7% | 0.825% (active) | 16.7% | -74.5% (active) | 33.9%
6 | CC1=C([Se]CC(OC(=O)[C@@H](CO)NC(=O)OC(C)(C)C)C(=O)NC(C)(C)C)C(=O)c2ccccc2C1=O (stereo not given in full) | -71.1% (active) | -37% (active) | -64.9% (active) | -82.2% (active) | -86.2% (active) | -75.1% (active) | -37.4% (active) | -100% (active) | -87.1% (active) | -100% (active) | -74.1% (active) | -8.15% (active) | -100% (active) | -100% (active) | -95.2% (active) | -71.8% (active) | -98.2% (active) | -100% (active) | -96.4% (active) | -100% (active)
7 | Cc1ccc(C(=NN=C(N)N)c2ccc(C)cc2)cc1 | -16.6% (active) | 5.03% (active) | 40.4% | -11.3% (active) | -16.1% (active) | 16.7% | 0.547% (active) | -2.53% (active) | 25.9% | -74.7% (active) | 11.6% | 0.831% (active) | -1.11% (active) | 30.4% | 6.36% (active) | 16.3% | -68.6% (active) | 31.6% | -28.3% (active) | 21.4%
8 | CCC(CO)Nc1nc2ccc(Cl)cc2c2ccccc12 (stereo not given) | 84.9% | 38.2% | 85.8% | 55.7% | 4.53% (active) | 70.7% | 74.8% | 55.8% | 97.5% | 84.8% | 57.1% | 30.1% | 18.8% | 53.8% | 51.3% | 59.5% | 68.4% | 60.4% | 67.2% | 90.8%
9 | COc1cc(C2CC(=O)Nc3c2c(C)nn3-c2nc3ccccc3[nH]2)c(OC)c2c1OCO2 (stereo not given) | 88.5% | 17.2% | 73.9% | 73.4% | 73.2% | 71% | 36.9% | 78.4% | 85.5% | 52.1% | 40.2% | 95% | 31.1% | 71.4% | 67.8% | 71.3% | 56.9% | 55.5% | 82.1% | 75.8%
10 | COc1cc(CCC[P+](c2ccccc2)(c2ccccc2)c2ccccc2)cc2c1OCO2 | 48.2% | 21.8% | 14.6% | 29% | 76.3% | 26.1% | 68.6% | 43% | 17.4% | 30.8% | 106% | 79.3% | 12.7% | 14.9% | 23.9% | 16.7% | -41.2% (active) | -3.87% (active) | 32% | 27.1%
11 | CCN1C(=O)N(CC)C2Nn3c(s/c(=C\c4cccc([N+](=O)[O-])c4)c3=O)=NC21 (stereo not given) | 30.5% | 19.9% | 57.8% | 30.7% | 25.4% | 63.9% | 31% | 12.8% | 77.5% | 22.2% | 31.8% | 74.9% | 20% | 53.3% | 33.5% | 35.8% | 31.8% | 47% | 56.4% | 57.3%
12 | COc1ccc2nc(NNC(=O)c3cnccn3)c3cccn3c2c1 | 1.09% (active) | 4.97% (active) | -6.33% (active) | 5.83% (active) | 41.2% | 9.31% (active) | 2.1% (active) | -19.7% (active) | -8.01% (active) | -37.5% (active) | -19.5% (active) | 10% | 25.3% | 6.9% (active) | 0.414% (active) | 16.5% | 0.958% (active) | -34.2% (active) | -36.3% (active) | 11.7%
13 | CCCCCCCCCCN(CCCCCCCCCC)CC(=O)c1ccc2cc(Br)c3ccccc3c2c1 | 71.7% | -46.6% (active) | -78.2% (active) | 67.1% | 95.5% | 81% | 91.8% | 89% | 87% | -11.7% (active) | 64.9% | 3.77% (active) | 68.7% | 88% | -9.35% (active) | -71.7% (active) | 93.6% | 93.9% | 21.6% | 113%
14 | COc1ccc(OC)c(-c2c(C#N)c(-c3ccc(Cl)cc3)nc3c2c(-c2ccccc2)nn3-c2ccccc2)c1 | 99.1% | 97.7% | 101% | 101% | 101% | 96% | 109% | 98.8% | 100% | 101% | 105% | 109% | 85.1% | 100% | 98.7% | 92% | 110% | 90.7% | 94.4% | 105%
15 | COc1cc(N=Nc2ccc(N)cc2)c(OC)cc1N=Nc1ccccc1.[Cl][Zn][Cl] | 118% | 104% | 74.1% | 84.6% | 114% | 96.5% | 116% | 87.9% | 109% | 101% | 91.2% | 113% | 80.9% | 105% | 104% | 90.7% | 102% | 92.2% | 88% | 109%
16 | O=C(CC(SCc1ccccc1)c1ccccc1)c1ccccc1 (stereo not given) | 95.5% | 95.3% | 98.5% | 98.1% | 86.4% | 87.6% | 94.1% | 99% | 111% | 87% | 74.4% | 86.8% | 87.9% | 88.6% | 86.5% | 88.8% | 97.3% | 85.3% | 85.6% | 105%
